Of roughly 7,900 targets only a part is listed; those with a hit were picked by preference. About 0.6% of all pairs of compound and target were hits.
How the values were obtained:
Assay in all cases: log2 fold change, soluble protein after heating vs DMSO (PISA); higher = thermal stabilisation; K562 cells, 10 uM, 30 min; active = over 0.2 and 3.5 SD of the protein, either way, in both replicates (recomputed)
[1] = compound: C#Cc1cccc(Nc2ncnc3cc(OCCOC)c(OCCOC)cc23)c1 [erlotinib]
Procedure, shortened: (§1)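 K562 cells at 2×10^6 cells/mL were exposed to 10 μM compound for 30 min, then aliquots were heated for 3 min across 48°C-58°C, pooled, and extracted in PBS containing 0.5% NP-40 at 4°C. The supernatant after 21,000xg for 90 min was taken as soluble protein and measured by TMTpro 16plex LC-MS/MS with channel sums equalised. Thermal stability is reported relative to control samples, with values from duplicates. Fold changes are given on a log2 scale.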

[2] = compound: C/C(=N\NC(=O)C1=CC(=CC=C1)S(=O)(=O)N2CCOCC2)/C3=C(C=CC(=C3)Cl)O
Procedure, shortened: as §1

[3] = compound: C1=CC(=C(C=C1Cl)C2=NC3=NC=CN=C3C(=N2)NC4=CC=NC=C4)F
Procedure, shortened: as §1

[4] = compound: C1=CC(=CC=C1C2=NC3=C(N2)C=C(C=C3)C(=O)N)OC4=CC=C(C=C4)Cl
Procedure, shortened: as §1

[5] = compound: C1=CC2=C(C=CC(=C2)/C=C\3/C(=O)NC(=NCC4=CC=CS4)S3)N=C1
Procedure, shortened: as §1

[6] = compound: C1=CC2=NC=CN=C2C=C1/C=C/3\C(=O)NC(=O)S3
Procedure, shortened: as §1

[7] = compound: C1=CC=C(C=C1)C2=NC(=C(N2)C3=CC=NC=C3)C4=CC(=C(C=C4)Cl)O
Procedure, shortened: as §1

[8] = compound: C1=CC=C2C(=C1)C3=NNC4=CC=CC(=C43)C2=O
Procedure, shortened: as §1

[9] = compound: C1CCN(C1)C(=O)NC2=CC=CC(=C2)NC3=NC=C(C(=N3)NCCC4=CN=CN4)Br
Procedure, shortened: as §1

[10] = compound: C1CN(CCC1(CC2=CC=C(C=C2)Cl)N)C3=NC=NC4=C3C=CN4
Procedure, shortened: as §1

[11] = compound: C1COCCN1CCN2C3=CC=CC=C3N=C2NC(=O)C4=CC(=CC=C4)[N+](=O)[O-] [IRAK-1-4 Inhibitor I]
Procedure, shortened: as §1

[12] = compound: C=CC(=O)N1CCC[C@@H](n2nc(-c3ccc(Oc4ccccc4)cc3)c3c(N)ncnc32)C1 [ibrutinib]
Procedure, shortened: as §1

[13] = compound: CC(=O)c1cnc2ccc(-c3cc(Cl)c(O)c(Cl)c3)nc2c1N[C@H]1CC[C@H](CN(C)C)CC1
Procedure, shortened: as §1

[14] = compound: CC(C)(C)Cn1c(N)nc2ccc(-c3[nH]c(C(C)(C)C)nc3-c3ccc(F)cc3)nc21 [ralimetinib]
Procedure, shortened: as §1

[15] = compound: CC(C)(O)CC(=O)NCCn1ccc2ncnc(Nc3ccc(Oc4cccc(C(F)(F)F)c4)c(Cl)c3)c21
Procedure, shortened: as §1

[16] = compound: CC(C)C1=C2N=C(C=C(N2N=C1)NCC3=CC=CC=C3)NCCCCCCN
Procedure, shortened: as §1

[17] = compound: CC(C)C[C@@H](C=O)NC(=O)[C@H](CC(C)C)NC(=O)[C@H](CC(C)C)NC(=O)OCc1ccccc1
Procedure, shortened: as §1

[18] = compound: CC(C)N(C[C@H]1O[C@@H](n2cnc3c(N)ncnc32)[C@H](O)[C@@H]1O)[C@H]1C[C@@H](CCc2nc3cc(C(C)(C)C)ccc3[nH]2)C1 [pinometostat]
Procedure, shortened: as §1

[19] = compound: CC1=C(C(CC(=O)N1)C2=CC=C(C=C2)C(F)(F)F)C(=O)NC3=C(C=C4C(=C3)C=NN4)F
Procedure, shortened: as §1

[20] = compound: CC1=C(C2=C(C=C1)C(=O)C3=CC=CC=C3N2CCCN)C
Procedure, shortened: as §1

Measured: log2 fold change

CA1 (UniProt P00915)
inactive: [1] -0.025 | [2] 0.022 | [3] 0.03 | [4] 0.006 | [5] -0.079 | [6] 0.009 | [7] 0.064 | [8] 0.004 | [9] 0.018 | [10] 0.054 | [11] 0.068 | [12] -0.02 | [13] 0.003 | [14] 0.017 | [15] -0.031 | [16] 0.119 | [17] -0.011 | [18] -0.006 | [19] -0.019 | [20] -0.043

COMMD2 (UniProt Q86X83)
Chain of UniProt Q86X83 (Q86X83 whole entry, looked up): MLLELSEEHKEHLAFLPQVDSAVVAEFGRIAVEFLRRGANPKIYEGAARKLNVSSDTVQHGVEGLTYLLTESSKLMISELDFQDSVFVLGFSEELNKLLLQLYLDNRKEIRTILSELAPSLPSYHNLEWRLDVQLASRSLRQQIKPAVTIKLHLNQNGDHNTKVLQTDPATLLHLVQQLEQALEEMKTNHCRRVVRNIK
inactive: [1] 0.114 | [2] 0.049 | [3] -0.053 | [4] 0.085 | [5] 0.091 | [6] -0.02 | [7] -0.017 | [8] 0.058 | [9] 0.071 | [10] -0.119 | [11] -0.009 | [12] -0.038 | [13] -0.119 | [14] -0.023 | [15] -0.179 | [16] -0.271 | [17] 0.007 | [18] 0.037 | [19] 0.008 | [20] 0.01

CDK12 (UniProt Q9NYV4)
inactive: [1] -0.049 | [2] 0.001 | [3] -0.44 | [4] 0.076 | [5] -0.06 | [6] -0.053 | [7] -0.066 | [8] -0.23 | [9] -0.077 | [10] -0.187 | [11] -0.179 | [12] 0.008 | [13] -0.566 | [14] 0.138 | [15] 0.067 | [16] -0.211 | [17] 0.006 | [18] 0.399 | [19] 0.041 | [20] -0.014

CHEK1 (UniProt O14757)
Chain of UniProt O14757 (O14757 whole entry, looked up): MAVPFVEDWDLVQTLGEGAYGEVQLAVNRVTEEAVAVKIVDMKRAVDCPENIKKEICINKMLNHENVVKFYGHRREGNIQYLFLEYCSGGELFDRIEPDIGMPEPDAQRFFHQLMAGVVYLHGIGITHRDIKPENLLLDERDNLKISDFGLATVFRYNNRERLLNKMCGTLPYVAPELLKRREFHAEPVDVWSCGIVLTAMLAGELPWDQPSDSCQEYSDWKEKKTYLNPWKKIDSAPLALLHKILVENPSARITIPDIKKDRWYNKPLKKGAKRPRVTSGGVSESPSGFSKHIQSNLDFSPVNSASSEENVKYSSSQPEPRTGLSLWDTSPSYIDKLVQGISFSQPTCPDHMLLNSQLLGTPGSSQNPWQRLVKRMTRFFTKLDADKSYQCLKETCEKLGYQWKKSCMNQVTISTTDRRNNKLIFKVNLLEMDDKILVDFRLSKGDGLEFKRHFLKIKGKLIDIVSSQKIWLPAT
active: [9] -0.303
inactive: [1] 0.03 | [2] 0.047 | [3] 0.029 | [4] 0.012 | [5] 0.246 | [6] 0 | [7] -0.026 | [8] -0.099 | [10] -0.089 | [11] -0.018 | [12] -0.014 | [13] 0 | [14] -0.076 | [15] -0.055 | [16] 0.003 | [17] 0.056 | [18] 0.018 | [19] 0.017 | [20] -0.029

CNOT2 (UniProt Q9NZN8)
Chain of UniProt Q9NZN8 (Q9NZN8 whole entry, looked up): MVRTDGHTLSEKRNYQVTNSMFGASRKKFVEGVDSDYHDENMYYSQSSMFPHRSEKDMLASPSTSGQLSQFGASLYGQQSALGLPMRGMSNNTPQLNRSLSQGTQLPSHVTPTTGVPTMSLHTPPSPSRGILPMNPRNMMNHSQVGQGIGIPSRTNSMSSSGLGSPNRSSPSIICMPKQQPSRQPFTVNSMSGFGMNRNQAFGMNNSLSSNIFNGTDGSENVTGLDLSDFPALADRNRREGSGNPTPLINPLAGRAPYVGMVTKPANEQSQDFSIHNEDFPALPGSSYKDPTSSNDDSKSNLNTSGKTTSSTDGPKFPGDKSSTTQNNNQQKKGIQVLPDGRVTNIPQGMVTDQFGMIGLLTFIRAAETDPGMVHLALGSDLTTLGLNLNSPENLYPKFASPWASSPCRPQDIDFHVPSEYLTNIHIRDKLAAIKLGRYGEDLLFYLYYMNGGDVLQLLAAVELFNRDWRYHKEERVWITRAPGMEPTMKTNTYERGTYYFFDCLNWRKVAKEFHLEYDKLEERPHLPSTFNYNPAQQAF
inactive: [1] 0.043 | [2] 0.059 | [3] 0.009 | [4] -0.024 | [5] 0.016 | [6] 0.045 | [7] -0.031 | [8] -0.042 | [9] -0.019 | [10] -0.034 | [11] 0.112 | [12] 0.013 | [13] -0.045 | [14] -0.027 | [15] -0.038 | [16] -0.112 | [17] 0.013 | [18] 0.05 | [19] -0.005 | [20] 0.059

CNN2 (UniProt Q99439)
Chain of UniProt Q99439 (Q99439 whole entry, looked up): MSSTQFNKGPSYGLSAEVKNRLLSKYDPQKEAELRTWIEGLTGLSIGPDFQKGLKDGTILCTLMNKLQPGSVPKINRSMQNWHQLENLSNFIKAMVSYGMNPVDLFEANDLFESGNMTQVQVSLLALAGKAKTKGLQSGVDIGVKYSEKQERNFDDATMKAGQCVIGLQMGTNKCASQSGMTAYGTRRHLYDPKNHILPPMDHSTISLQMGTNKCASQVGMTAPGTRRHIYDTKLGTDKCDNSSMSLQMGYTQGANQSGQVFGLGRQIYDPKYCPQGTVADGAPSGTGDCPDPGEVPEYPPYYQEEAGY
inactive: [1] 0.047 | [2] 0.124 | [3] 0.109 | [4] -0.039 | [5] 0.013 | [6] 0.032 | [7] -0.012 | [8] -0.011 | [9] -0.017 | [10] -0.042 | [11] -0.037 | [12] -0.07 | [13] 0.011 | [14] 0.007 | [15] -0.091 | [16] -0.052 | [17] 0.038 | [18] 0.018 | [19] 0.05 | [20] 0.007

COCH (UniProt O43405)
Chain of UniProt O43405 (O43405 whole entry, looked up): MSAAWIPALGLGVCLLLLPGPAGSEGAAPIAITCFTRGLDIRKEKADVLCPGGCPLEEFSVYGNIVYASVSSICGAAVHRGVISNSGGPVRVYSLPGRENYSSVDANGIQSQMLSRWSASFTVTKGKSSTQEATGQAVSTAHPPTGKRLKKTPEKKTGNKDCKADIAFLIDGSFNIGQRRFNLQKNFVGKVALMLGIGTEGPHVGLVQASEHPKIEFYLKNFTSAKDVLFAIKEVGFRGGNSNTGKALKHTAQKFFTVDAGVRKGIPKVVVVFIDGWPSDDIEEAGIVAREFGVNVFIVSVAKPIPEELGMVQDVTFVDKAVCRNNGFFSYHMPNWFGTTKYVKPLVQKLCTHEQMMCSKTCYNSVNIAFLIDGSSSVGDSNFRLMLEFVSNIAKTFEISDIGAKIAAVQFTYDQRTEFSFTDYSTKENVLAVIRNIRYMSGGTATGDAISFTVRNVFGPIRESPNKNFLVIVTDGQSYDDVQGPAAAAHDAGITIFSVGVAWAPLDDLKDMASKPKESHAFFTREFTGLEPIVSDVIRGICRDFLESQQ
inactive: [1] -0.083 | [2] -0.028 | [3] -0.044 | [4] 0.007 | [5] -0.098 | [6] 0.007 | [7] -0.002 | [8] -0.072 | [9] -0.043 | [10] -0.101 | [11] 0.001 | [12] 0.058 | [13] 0.045 | [14] 0.041 | [16] 0.021 | [17] -0.019 | [18] 0.043 | [19] -0.072 | [20] -0.353
active: [15] 0.331

CDK11B (UniProt P21127)
inactive: [1] 0.044 | [2] 0.006 | [3] -0.139 | [4] 0.063 | [5] 0.035 | [6] -0.033 | [7] -0.042 | [8] -0.049 | [9] -0.033 | [10] -0.058 | [11] -0.151 | [12] -0.026 | [14] 0.04 | [15] -0.006 | [16] -0.116 | [17] 0.076 | [18] -0.11 | [19] -0.009
active: [13] 2.34 | [20] -0.366

CDC123 (UniProt O75794)
inactive: [1] -0.039 | [2] 0.038 | [3] 0.011 | [4] 0.036 | [5] -0.021 | [6] 0.032 | [7] 0.048 | [8] -0.001 | [9] -0.001 | [10] 0.023 | [11] -0.023 | [12] -0.009 | [13] -0.026 | [14] -0.015 | [15] -0.088 | [16] -0.05 | [17] 0.037 | [18] -0.009 | [19] 0 | [20] 0.001

CHST10 (UniProt O43529)
Chain of UniProt O43529 (O43529 whole entry, looked up): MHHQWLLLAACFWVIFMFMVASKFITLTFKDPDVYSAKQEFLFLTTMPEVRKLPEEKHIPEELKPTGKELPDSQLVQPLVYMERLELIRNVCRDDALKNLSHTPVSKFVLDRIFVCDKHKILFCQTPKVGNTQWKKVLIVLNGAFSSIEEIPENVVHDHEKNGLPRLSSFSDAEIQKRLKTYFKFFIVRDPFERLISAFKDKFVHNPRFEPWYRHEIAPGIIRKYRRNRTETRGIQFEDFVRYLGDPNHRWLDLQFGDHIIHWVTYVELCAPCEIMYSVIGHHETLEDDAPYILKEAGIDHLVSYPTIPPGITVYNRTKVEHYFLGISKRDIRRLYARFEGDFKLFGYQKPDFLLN
active: [16] -0.435
inactive: [1] 0.013 | [2] -0.168 | [3] -0.144 | [4] -0.058 | [5] -0.111 | [6] 0.03 | [7] 0.067 | [8] 0.101 | [9] 0.008 | [10] 0.06 | [11] 0.056 | [12] -0.062 | [13] -0.135 | [14] 0.059 | [15] 0.042 | [17] -0.003 | [18] 0.082 | [19] 0.025 | [20] 0.036

CRK (UniProt P46108)
active: [13] -0.887
inactive: [1] -0.022 | [2] 0.035 | [3] -0.002 | [4] -0.012 | [5] -0.011 | [6] 0.03 | [7] -0.076 | [8] 0.049 | [9] 0.016 | [10] 0.001 | [11] -0.046 | [12] -0.097 | [14] -0.013 | [15] -0.007 | [16] -0.003 | [17] 0.032 | [18] -0.037 | [19] -0.011 | [20] 0.07

CBS (UniProt P35520)
Chain of UniProt P35520 (P35520 whole entry, looked up): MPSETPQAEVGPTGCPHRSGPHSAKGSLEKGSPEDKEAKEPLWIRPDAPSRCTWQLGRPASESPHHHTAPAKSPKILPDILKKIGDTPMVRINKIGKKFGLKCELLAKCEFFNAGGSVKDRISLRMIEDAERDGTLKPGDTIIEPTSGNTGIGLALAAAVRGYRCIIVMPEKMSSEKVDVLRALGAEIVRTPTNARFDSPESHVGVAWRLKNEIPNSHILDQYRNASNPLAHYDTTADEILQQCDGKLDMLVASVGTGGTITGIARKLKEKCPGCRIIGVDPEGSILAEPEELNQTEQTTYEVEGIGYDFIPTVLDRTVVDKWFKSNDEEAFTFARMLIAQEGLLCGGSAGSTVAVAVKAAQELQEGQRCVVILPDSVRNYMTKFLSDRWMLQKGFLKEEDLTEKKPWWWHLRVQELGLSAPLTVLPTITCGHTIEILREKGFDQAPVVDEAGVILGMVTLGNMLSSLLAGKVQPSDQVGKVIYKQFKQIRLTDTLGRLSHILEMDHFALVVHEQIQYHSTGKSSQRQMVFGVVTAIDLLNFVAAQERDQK
inactive: [1] 0.014 | [2] -0.031 | [3] 0.039 | [4] -0.014 | [5] -0.026 | [6] 0.013 | [7] -0.03 | [8] 0.052 | [9] 0.025 | [10] 0.042 | [11] 0.044 | [12] -0.007 | [13] 0.008 | [14] -0.01 | [15] 0.027 | [16] 0.036 | [17] -0.013 | [18] -0.048 | [19] 0.034 | [20] 0.001

COPS4 (UniProt Q9BT78)
Chain of UniProt Q9BT78 (Q9BT78 whole entry, looked up): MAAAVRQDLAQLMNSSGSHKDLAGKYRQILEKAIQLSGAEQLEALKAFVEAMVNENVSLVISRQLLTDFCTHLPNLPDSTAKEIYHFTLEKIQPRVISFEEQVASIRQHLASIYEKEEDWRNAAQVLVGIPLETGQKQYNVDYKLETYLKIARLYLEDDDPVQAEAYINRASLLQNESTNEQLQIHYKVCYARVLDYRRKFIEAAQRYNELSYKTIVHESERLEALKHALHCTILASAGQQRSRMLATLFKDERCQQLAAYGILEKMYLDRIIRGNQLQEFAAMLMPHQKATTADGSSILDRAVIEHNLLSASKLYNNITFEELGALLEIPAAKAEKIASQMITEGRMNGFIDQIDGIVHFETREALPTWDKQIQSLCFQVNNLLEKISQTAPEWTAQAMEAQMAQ
inactive: [1] -0.002 | [2] 0.061 | [3] 0.13 | [4] -0.004 | [5] 0.036 | [6] -0.006 | [7] 0.054 | [8] 0.024 | [9] -0.009 | [10] -0.002 | [11] 0.015 | [12] 0.043 | [13] 0.01 | [14] -0.004 | [15] -0.014 | [16] 0.009 | [17] -0.008 | [18] -0.048 | [19] -0.019 | [20] 0.028

COASY isoform 2 (UniProt Q13057)
Chain of UniProt Q13057 (Q13057 whole entry, looked up): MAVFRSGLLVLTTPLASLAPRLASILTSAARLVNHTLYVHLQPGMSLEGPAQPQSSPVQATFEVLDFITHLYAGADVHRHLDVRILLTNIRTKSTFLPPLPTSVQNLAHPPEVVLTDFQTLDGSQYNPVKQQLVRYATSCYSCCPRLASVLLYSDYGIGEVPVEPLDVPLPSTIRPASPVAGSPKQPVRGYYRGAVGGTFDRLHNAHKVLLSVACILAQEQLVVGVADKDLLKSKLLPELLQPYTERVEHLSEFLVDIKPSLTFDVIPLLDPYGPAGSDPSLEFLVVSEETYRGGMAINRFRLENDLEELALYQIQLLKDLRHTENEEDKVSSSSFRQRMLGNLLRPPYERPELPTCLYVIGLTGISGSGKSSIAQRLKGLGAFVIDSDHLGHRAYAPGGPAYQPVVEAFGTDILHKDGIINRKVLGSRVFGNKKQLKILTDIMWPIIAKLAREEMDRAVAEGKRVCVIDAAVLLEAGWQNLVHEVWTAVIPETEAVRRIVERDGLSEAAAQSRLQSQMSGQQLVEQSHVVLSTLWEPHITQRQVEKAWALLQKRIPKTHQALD
inactive: [1] -0.022 | [2] 0.1 | [3] 0.042 | [4] -0.067 | [5] 0.032 | [6] 0.01 | [7] 0.076 | [8] 0.043 | [9] -0.011 | [10] 0.092 | [11] 0.039 | [12] 0.004 | [13] -0.016 | [14] -0.032 | [15] -0.063 | [16] 0.037 | [17] -0.02 | [18] 0.005 | [19] -0.018 | [20] 0.079

CDC42BPA isoform 6 (UniProt Q5VT25)
inactive: [1] -0.081 | [2] 0.115 | [3] -0.022 | [4] 0.008 | [5] -0.337 | [6] -0.011 | [7] 0.03 | [8] 0.073 | [9] -0.03 | [10] -0.396 | [11] -0.025 | [12] -0.09 | [14] 0.094 | [15] -0.02 | [16] -0.193 | [17] 0.043 | [18] 0.029 | [19] -0.192 | [20] 0.132
active: [13] -1.07

CNTN4 (UniProt Q8IWV2)
Chain of UniProt Q8IWV2 (Q8IWV2 whole entry, looked up): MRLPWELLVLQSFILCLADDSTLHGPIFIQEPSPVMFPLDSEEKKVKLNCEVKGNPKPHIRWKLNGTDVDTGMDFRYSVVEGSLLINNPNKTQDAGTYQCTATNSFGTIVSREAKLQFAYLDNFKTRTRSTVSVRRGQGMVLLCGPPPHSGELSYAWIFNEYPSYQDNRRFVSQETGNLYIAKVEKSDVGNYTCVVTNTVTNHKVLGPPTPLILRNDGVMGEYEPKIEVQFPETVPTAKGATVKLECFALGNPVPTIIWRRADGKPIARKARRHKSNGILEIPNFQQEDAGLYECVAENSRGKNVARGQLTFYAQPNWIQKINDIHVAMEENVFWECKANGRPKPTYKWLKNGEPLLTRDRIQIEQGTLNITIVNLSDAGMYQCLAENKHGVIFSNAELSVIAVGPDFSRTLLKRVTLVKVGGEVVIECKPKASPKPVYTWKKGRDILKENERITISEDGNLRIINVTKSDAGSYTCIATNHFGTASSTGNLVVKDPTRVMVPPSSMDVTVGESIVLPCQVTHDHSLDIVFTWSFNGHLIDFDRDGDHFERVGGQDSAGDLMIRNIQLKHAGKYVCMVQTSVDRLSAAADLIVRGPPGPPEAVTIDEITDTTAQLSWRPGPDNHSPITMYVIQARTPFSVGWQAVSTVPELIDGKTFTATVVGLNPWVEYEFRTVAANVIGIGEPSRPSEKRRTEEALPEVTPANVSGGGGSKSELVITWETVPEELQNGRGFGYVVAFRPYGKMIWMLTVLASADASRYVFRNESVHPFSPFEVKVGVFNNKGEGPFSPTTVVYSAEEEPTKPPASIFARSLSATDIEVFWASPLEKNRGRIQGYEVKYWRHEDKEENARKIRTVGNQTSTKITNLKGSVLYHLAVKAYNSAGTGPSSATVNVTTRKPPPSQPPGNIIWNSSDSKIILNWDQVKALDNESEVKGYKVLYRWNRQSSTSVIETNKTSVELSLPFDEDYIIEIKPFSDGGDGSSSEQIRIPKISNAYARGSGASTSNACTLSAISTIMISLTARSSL
inactive: [1] 0.284 | [3] 0.012 | [4] 0.018 | [5] 0.179 | [6] -0.095 | [7] 0.05 | [8] 0.097 | [9] -0.097 | [10] 0.194 | [11] 0.049 | [12] 0.023 | [13] 0.065 | [14] 0.025 | [15] -0.108 | [16] 0.195 | [17] 0.044 | [18] -0.027 | [19] -0.014 | [20] 0.137
active: [2] -0.641
